HT1080 IDH1KD tx: kills HT-1080 cells with IDH1 knockdown; HT-1080 IDH1 knockdown viability, ATP luminescence, 48 h; Potency, µM (titrated, usually from 46.1 µM), for inactives: at the top dose activity, negative = toxicity, hits mostly cytotoxic; hit rate 2% among 360,000; AID 686971;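 note: potency is the fitted concentration of half-maximal effect; 0% = DMSO wells and -100% = cell-free medium wells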
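HT-1080-IDH1KD cells (IDH1 knocked down), 750/well in RPMI with 5% FBS, treated with compound 48 h at 37 degrees C. Viability by CellTiter-Glo luminescence, normalised to DMSO and no-cell wells; concentration-response curves classed.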
TDP1 cell noCPT: qHTS for Inhibitors of human tyrosyl-DNA phosphodiesterase 1 (TDP1): qHTS in cells in absence of CPT; DT40 Tdp1-/- hTDP1 cells, no CPT, ATP luminescence, 48 h; Potency, µM (series often up to 46.2 µM), for inactives: at the top dose activity change, negative = growth inhibition, most hits filed as inhibitors; hit rate 15% among 420,000; AID 686978, 2013; note: potency is the fitted concentration of half-maximal effect; nearly all actives have a fitted effect of over 55% in size
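Camptothecin absent (DMSO only). Human TDP1-complemented DT40 knockout cells, 400 cells/well, 37 °C for minimum 48 hr; ATP measured via CellTiter-Glo, 30 min dark incubation, luminescence.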
HT1080NT lethal: kills 2HG-producing HT-1080-NT fibrosarcoma cells; AID 686970; hit rate 1.6% among 360,000; Potency, µM (series often up to 46.1 µM), without a hit: at the top dose activity, negative = less viability, actives largely listed as cytotoxic; HT-1080-NT fibrosarcoma viability, CellTiter-Glo ATP luminescence, 48 h;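 note: NT is the 2HG producing partner of a matched IDH1 knockdown line; potency is the fitted concentration of half-maximal effect; 0% = DMSO-treated cells and -100% = media-only wells without cells; nearly all actives have a fitted effect of over 55% in size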
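Toxicity toward the 2HG-producing NT line was scored as %Activity, normalised to DMSO and no-cell wells, from CellTiter-Glo luminescence after 48 hours' treatment.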
ALOX12 inh: inhibitors of human 12S-lipoxygenase ALOX12 | P18054 | Potency, µM (top dose mostly 108 µM), for inactives: at the top dose activity change, negative = inhibition, usual class: inhibitors | AID 1671190 | purified 12hLO, xylenol orange hydroperoxide absorbance | hit rate 1.1% among 580,000; note: potency is the fitted concentration of half-maximal effect
Target sequence (P18054 whole entry, looked up): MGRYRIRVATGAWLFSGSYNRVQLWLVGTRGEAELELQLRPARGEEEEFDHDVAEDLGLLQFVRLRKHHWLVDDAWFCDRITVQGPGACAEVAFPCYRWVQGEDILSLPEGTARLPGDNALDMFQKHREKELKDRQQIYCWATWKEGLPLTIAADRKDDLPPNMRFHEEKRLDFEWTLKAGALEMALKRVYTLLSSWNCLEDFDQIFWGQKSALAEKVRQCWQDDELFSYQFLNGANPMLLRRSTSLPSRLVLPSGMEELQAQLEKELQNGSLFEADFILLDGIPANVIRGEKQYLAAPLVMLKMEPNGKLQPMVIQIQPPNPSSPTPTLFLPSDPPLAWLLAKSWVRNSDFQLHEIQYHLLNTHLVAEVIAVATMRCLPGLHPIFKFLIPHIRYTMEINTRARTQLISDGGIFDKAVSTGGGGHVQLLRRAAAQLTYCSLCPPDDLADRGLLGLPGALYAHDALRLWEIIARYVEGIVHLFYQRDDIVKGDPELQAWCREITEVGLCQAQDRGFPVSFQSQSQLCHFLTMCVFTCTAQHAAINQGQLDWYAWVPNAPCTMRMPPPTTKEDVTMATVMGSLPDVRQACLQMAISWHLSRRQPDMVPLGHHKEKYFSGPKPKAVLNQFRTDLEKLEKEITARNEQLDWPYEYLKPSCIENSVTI
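Purified human 12hLO (150 nM final) in 25 mM Hepes, 0.01% Triton X-100, pH 7.0 was preincubated 15 min at room temperature with compound. Then 40 uM arachidonic acid was added, 30 min. Hydroperoxide was read by Fe-XO absorbance ratio 573/405 nm.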
IL-1B inflam inh: inhibitors of inflammasome signaling (IL-1 beta secretion). THP-1 LPS/ATP IL-1B secretion, AlphaLISA, 16 h; active compounds read low. activity change, % at 57.5 µM. hit rate 4.7% among 360,000; in the data active = activity change below about -50%; inconclusive = mostly about -30% to -49%
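Secreted IL-1B measured by AlphaLISA bead assay after 16 h compound exposure of THP-1 cells; compounds (final up to 57.5 uM) added 1 h before LPS (250 ng/mL) and ATP (1.25 mM) stimulation; lower signal means less secretion.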
DT40 TDP1 CPT: growth inhibition of DT40 Tdp1-/-;hTDP1 cells with camptothecin (screen for TDP1 inhibitors). Potency, µM (highest dose often 46.2 µM), for the others: at the highest dose activity change, negative = growth inhibition, most hits filed as inhibitors. chicken DT40 Tdp1-/-;hTDP1 cells + 20 nM CPT, ATP luminescence, 48 h. AID 686979. hit rate 12% among 420,000; note: potency is the fitted concentration of half-maximal effect; nearly all actives have a fitted effect of over 55% in size
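Chicken DT40 Tdp1-/- cells complemented with human TDP1, 400 cells/well, exposed to compounds plus 20 nM camptothecin for at least 48 h at 37 C; viability read as ATP content by CellTiter-Glo luminescence.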
* marks the source's active call; other numbers are inactive results; ! = not confirmed by another sample; [ ] = another dose, or the depositor's remark. The full list was thinned out, with hits kept by preference. Unless noted, calls come from the whole dose curve; as a rule, active = well fitted curve in the direction sought with a large enough effect; inconclusive = small, poorly fitted or top-dose-only effect, or another doubt; inactive = no such curve, though single readings can be large; an effect the other way counts as inactive or inconclusive. Unless noted, % is set by controls: 0 for no effect and ±100 for the full control effect.

For O=C(NCCC1=CCCCC1)c1cc(S(=O)(=O)N2CCOCC2)ccc1F the results were HT1080 IDH1KD tx -5.7%, TDP1 cell noCPT inconclusive, HT1080NT lethal 1.2%, ALOX12 inh 10.2%, IL-1B inflam inh 14.6 and DT40 TDP1 CPT 13µM*.
Screening Fc1ccccc1NC(=S)NCCc1ccccc1 returned HT1080 IDH1KD tx 0.5%, TDP1 cell noCPT 9.2µM*, HT1080NT lethal -1.1%, ALOX12 inh 0.0%, IL-1B inflam inh 39.1 and DT40 TDP1 CPT 7.31µM*.
Screening O=C(Nc1cccc(C(F)(F)F)c1)N1CCN(C(=O)Nc2cccc(C(F)(F)F)c2)CC1 returned HT1080 IDH1KD tx -11.1%, TDP1 cell noCPT -8.8%, HT1080NT lethal -2.4%, ALOX12 inh 0.0%, IL-1B inflam inh 39.1 and DT40 TDP1 CPT -10.1%.
For CC(C)CCNc1nc(-c2ccco2)c2c(c1C#N)CCCC2 the results were HT1080 IDH1KD tx inconclusive, TDP1 cell noCPT inconclusive, HT1080NT lethal inconclusive, ALOX12 inh inconclusive, IL-1B inflam inh 20.0 and DT40 TDP1 CPT inconclusive.
For N#Cc1cccc(Nc2c3c(nc4ccccc24)CCC3)c1 the results were HT1080 IDH1KD tx inconclusive, TDP1 cell noCPT inconclusive, HT1080NT lethal -26.9%, ALOX12 inh 0.5%, IL-1B inflam inh -58.6* and DT40 TDP1 CPT inconclusive.
Cc1ccc(S(=O)(=O)c2nc(-c3ccccc3F)oc2NCc2ccccc2)cc1 was read as TDP1 cell noCPT 20.6µM*, ALOX12 inh -15.5% and DT40 TDP1 CPT inconclusive.
For CCN1C(Br)=CCc2ccccc21 the results were TDP1 cell noCPT -11.2% and DT40 TDP1 CPT 6.3%.
Screening CCC(=O)Nc1nnc(SCC(=O)NCC2CCCO2)s1 (stereo unspecified) returned HT1080 IDH1KD tx inconclusive, TDP1 cell noCPT 0.291µM*, HT1080NT lethal inconclusive, ALOX12 inh inactive, IL-1B inflam inh -5.9 and DT40 TDP1 CPT -15.3%.
Screening Cc1c(Cl)cccc1NC(=S)NCCc1ccc(F)cc1 returned HT1080 IDH1KD tx -6.3%, TDP1 cell noCPT -19.5%, HT1080NT lethal -13.5%, ALOX12 inh inconclusive, IL-1B inflam inh -82.2* and DT40 TDP1 CPT -26.6%.
`COc1ccc(C)cc1S(=O)(=O)N(C)CC(=O)Nc1ccc2c(c1)OCO2` gave HT1080 IDH1KD tx -21.9%, TDP1 cell noCPT -21.5%, HT1080NT lethal -18.1%, ALOX12 inh 3.6%, IL-1B inflam inh -5.6 and DT40 TDP1 CPT 4.0%.
`CC(C)N1CCN(C(=O)CCC[C@@H]2[C@H]3CCCN4CCC[C@@H](CN2C(=O)c2cccnc2)[C@@H]34)CC1` gave ALOX12 inh 65.7%.
CC(=O)c1cc2c(cc1N/C(=N/S(=O)(=O)c1ccc(C)cc1)c1ccccc1)OCO2 was read as HT1080 IDH1KD tx 6.9%, TDP1 cell noCPT inconclusive, HT1080NT lethal 12.4%, ALOX12 inh inconclusive, IL-1B inflam inh -15.2 and DT40 TDP1 CPT 23.1µM*!.
CN1CCN(c2nc(NCCOC34CC5CC(CC(C5)C3)C4)nc(OCC(F)(F)F)n2)CC1 was read as HT1080 IDH1KD tx 13.2%, TDP1 cell noCPT inconclusive, HT1080NT lethal 9.4%, ALOX12 inh 7.3%, IL-1B inflam inh -80.2* and DT40 TDP1 CPT inconclusive.
Screening Cc1cccc(Oc2ncc(-c3ccc(Cl)cc3)cn2)c1C returned HT1080 IDH1KD tx -21.3%, TDP1 cell noCPT 20.6µM*, HT1080NT lethal -14.5%, ALOX12 inh -9.1%, IL-1B inflam inh -24.9 and DT40 TDP1 CPT inconclusive.
For O=C(Nc1ccccc1N1CCOCC1)c1ccc(N2CCOCC2)c([N+](=O)[O-])c1 the results were HT1080 IDH1KD tx 10.1%, TDP1 cell noCPT inconclusive, HT1080NT lethal inconclusive, ALOX12 inh 26.9%, IL-1B inflam inh -18.2 and DT40 TDP1 CPT inconclusive.
For Cc1cccc(CNC(=O)Cn2nc(C)c3nn(-c4ccc(Cl)cc4)c(C)c3c2=O)c1 the results were TDP1 cell noCPT 18.4µM*, ALOX12 inh inconclusive and DT40 TDP1 CPT 20.6µM*.
For CCOC(=O)c1ccc(NC(=O)C(Cc2ccccc2)NS(=O)(=O)c2ccc(Br)s2)cc1 (stereo unspecified) the results were TDP1 cell noCPT 2.5%, ALOX12 inh -9.1% and DT40 TDP1 CPT 1.8%.
Screening O=C(O)CC1COCCN1Cc1ccsc1 (stereo unspecified) returned ALOX12 inh -0.7%.
For CCc1ccc(NC(=S)Nc2cccc3cnccc23)cc1 the results were HT1080 IDH1KD tx -2.6%, TDP1 cell noCPT 14.6µM*, HT1080NT lethal -4.6%, ALOX12 inh 14.0%, IL-1B inflam inh 17.4 and DT40 TDP1 CPT inconclusive.
COc1ccc(OCCN2CCC(C(=O)NC(c3ccc(Cl)cc3)c3cccnc3)CC2)cc1 (stereo unspecified) was read as HT1080 IDH1KD tx 20.6µM*, TDP1 cell noCPT inconclusive, HT1080NT lethal inconclusive, ALOX12 inh -6.5%, IL-1B inflam inh -12.2 and DT40 TDP1 CPT inconclusive.
Cc1ccc(NC(=O)N2CCC(CCNC(=O)c3cccc(F)c3)CC2)cc1F was read as ALOX12 inh 45.7%.
Screening Nc1nc(CN2CCN(C(=O)c3ccc(OC(F)F)cc3)CC2)nc2ccccc12 returned ALOX12 inh 16.2%.
For O=C(Nc1onc2c1CCCC2)c1ccc(Cl)cc1Cl the results were ALOX12 inh 3.6%.
O=C(C[n+]1cc(-c2ccc(Cl)cc2)n2c1CCC2)Nc1nc(-c2ccc(F)cc2)cs1 was read as HT1080 IDH1KD tx -3.0%, TDP1 cell noCPT 18.4µM*, HT1080NT lethal -4.2%, ALOX12 inh 126.0%, IL-1B inflam inh -23.3 and DT40 TDP1 CPT inconclusive.
`COc1ccc(-c2[nH]c(-c3cccc(OC)c3)nc2SCC(=O)NC2CCCC2)cc1` gave HT1080 IDH1KD tx inconclusive, TDP1 cell noCPT 23.1µM*, HT1080NT lethal -21.8%, ALOX12 inh -16.5%, IL-1B inflam inh -23.1 and DT40 TDP1 CPT 20.6µM*.
Screening Cn1c(SCc2ccc(F)cc2)nc2ccc(C(=O)NCc3ccccc3)cc21 returned TDP1 cell noCPT -20.1%, ALOX12 inh -21.1% and DT40 TDP1 CPT -25.7%.
`CCCCN1C2=C(C(=O)CCC2)C(c2ccc(Cl)c(Cl)c2)C2=C1c1ccccc1C2=O` (stereo unspecified) gave HT1080 IDH1KD tx 5.7%, TDP1 cell noCPT inconclusive, HT1080NT lethal 1.9%, ALOX12 inh -10.7%, IL-1B inflam inh -10.7 and DT40 TDP1 CPT 16.4µM*.
CN(C)C(=S)NC1CCS(=O)(=O)C1 (stereo unspecified) was read as HT1080 IDH1KD tx 0.0%, TDP1 cell noCPT 3.5%, HT1080NT lethal 9.4%, ALOX12 inh -3.8%, IL-1B inflam inh 11.9 and DT40 TDP1 CPT 3.0%.
Screening CSc1ccccc1NC(=O)CSc1nnc(Cc2ccccc2)o1 returned HT1080 IDH1KD tx 13.5%, TDP1 cell noCPT -16.4%, HT1080NT lethal 7.0%, ALOX12 inh -4.4%, IL-1B inflam inh 6.9 and DT40 TDP1 CPT -21.7%.
`CN1C(C(=O)c2ccccc2)=C(OC(=O)c2ccc(Br)cc2)c2ccccc2S1(=O)=O` gave TDP1 cell noCPT 20.6µM*, ALOX12 inh -3.0% and DT40 TDP1 CPT inconclusive.
CCOC(=O)c1c(-c2ccc(OC)c(OC)c2)csc1NC(=O)c1ccc(C)cc1 was read as TDP1 cell noCPT -18.3%, ALOX12 inh inconclusive and DT40 TDP1 CPT -18.2%.
Screening O=C(COc1ccc(F)cc1Br)NCCCN1CCCC1=O returned HT1080 IDH1KD tx -1.7%, TDP1 cell noCPT 17.8%, HT1080NT lethal -4.0%, ALOX12 inh -1.3%, IL-1B inflam inh -4.0 and DT40 TDP1 CPT -19.9%.
